Test results: article PMC4336329 (PLoS ONE, 2015)
Among all 310,000 compounds or so, about 14,000 (4.5%) showed an effect of 50% or more. Effects have a minus sign here. This excerpt belongs to a sample that is enriched for strong results.

Target: human ether-à-go-go-related gene (hERG) potassium channel (human, UniProt Q12809)
Experiment: primary screen, population patch clamp on CHO cells stably expressing hERG; higher = less effect of the substance
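Also: peak tail current of the secondary pulse compared with the same well before compound.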

human ether-à-go-go-related gene (hERG) potassium channel, sequence (Q12809 whole entry, looked up): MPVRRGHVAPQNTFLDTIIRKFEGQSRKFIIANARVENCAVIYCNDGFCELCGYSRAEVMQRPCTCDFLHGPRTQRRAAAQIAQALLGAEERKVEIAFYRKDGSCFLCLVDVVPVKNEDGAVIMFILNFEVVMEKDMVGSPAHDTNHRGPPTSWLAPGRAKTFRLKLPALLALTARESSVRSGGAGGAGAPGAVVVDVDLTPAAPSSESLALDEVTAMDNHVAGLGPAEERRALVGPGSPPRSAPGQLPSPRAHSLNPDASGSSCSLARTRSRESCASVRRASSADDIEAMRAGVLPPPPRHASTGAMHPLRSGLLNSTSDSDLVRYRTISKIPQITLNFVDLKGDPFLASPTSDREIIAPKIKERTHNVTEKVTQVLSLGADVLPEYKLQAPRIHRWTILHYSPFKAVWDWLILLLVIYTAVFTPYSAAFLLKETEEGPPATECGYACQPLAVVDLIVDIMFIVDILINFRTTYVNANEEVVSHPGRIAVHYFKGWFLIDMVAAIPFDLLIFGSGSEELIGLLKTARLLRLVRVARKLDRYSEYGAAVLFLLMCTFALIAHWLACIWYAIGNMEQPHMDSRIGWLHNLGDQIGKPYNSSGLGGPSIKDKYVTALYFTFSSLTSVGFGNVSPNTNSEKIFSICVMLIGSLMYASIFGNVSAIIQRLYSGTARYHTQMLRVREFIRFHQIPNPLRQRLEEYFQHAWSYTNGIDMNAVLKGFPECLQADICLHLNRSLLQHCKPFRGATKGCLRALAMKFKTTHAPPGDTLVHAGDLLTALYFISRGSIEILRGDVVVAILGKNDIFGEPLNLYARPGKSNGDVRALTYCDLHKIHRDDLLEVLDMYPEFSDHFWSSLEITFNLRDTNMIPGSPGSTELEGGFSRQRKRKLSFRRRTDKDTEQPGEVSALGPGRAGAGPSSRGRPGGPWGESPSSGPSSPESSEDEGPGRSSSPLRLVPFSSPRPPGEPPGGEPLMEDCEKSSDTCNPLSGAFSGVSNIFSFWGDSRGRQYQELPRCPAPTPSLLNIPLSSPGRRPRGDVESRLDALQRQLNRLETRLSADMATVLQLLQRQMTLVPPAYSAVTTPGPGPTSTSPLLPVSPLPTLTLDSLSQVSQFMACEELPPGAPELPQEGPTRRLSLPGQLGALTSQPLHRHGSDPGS

Compound | hERG current change (%, negative = inhibition) at 10uM [%]
CCN1CCN(C(=O)CS(=O)Cc2nc(-c3cccc(C)c3)oc2C)CC1 (stereo not drawn) | 3.36
C=CCn1c(COc2ccccc2)nc2ccccc21 | -7.62
COc1ccc(-c2cc(C(F)(F)F)nc(N3CCCCCC3)n2)cc1 | 2.13
Cc1cc(C(=O)OCC(=O)NCc2ccco2)c(C)n1-c1ccc(F)cc1 | -28.3
Cc1noc(C)c1CSc1nnc(C)c(=O)[nH]1 | 7.14
CCN(CC)c1ccc(CNc2ccc3c(c2)ncn3C(C)(C)C)cc1 | 1.91
Cn1cc(-c2nnnn2-c2ccccc2)c(=O)c2ccccc21 | -8.94
Cc1ccc(C(=O)Oc2ccc(C(=S)N3CCOCC3)cc2)cc1 | -7.84
CN1CCN(CC(=O)Nc2ccc([N+](=O)[O-])cc2Br)CC1 | -70.9
CCOC(=O)C1=C(C)N(C)C(=S)NC1c1cc(OC)ccc1OC (stereo not drawn) | 3.73
COc1ccc(CCNC(=O)COc2ncnc3cc([N+](=O)[O-])ccc23)cc1 | -16.5
Cc1ccc(OCC(=O)N/N=C\c2ccco2)c(C)c1 | -38
CCOC(=O)c1c(CSc2ccccc2)n(C)c2ccc(O)c(CN3CCN(C)CC3)c12 | -22.6
CCc1ccccc1NC(=O)CN1CCN(C(=O)CCC(=O)N2CCC(c3ccccc3)=N2)CC1 | -58
Cc1csc(NC(=O)CSc2nnc(-c3ccccn3)n2-c2ccc(C)c(C)c2)n1 | -78.5
COc1cccc(CNC(=O)C2=Cc3cccc(OC)c3OC2)c1 | 4.36
CC[C@H](C)[C@@H](C(=O)N1CCNCC1)n1cc([C@@H](N)CC(C)C)nn1.Cl | 11.9
Cc1ccccc1Cn1c2ccccc2c2cnn(CC(=O)NCCCN3CCN(C)CC3)c(=O)c21 | -3.23
CC(=O)c1sc(NC(=O)CCS(=O)(=O)c2ccccc2)nc1C | 8.51
CC(C)C(=O)Nc1nnc(SCc2cccc(F)c2)s1 | -8.88
CN(CCOc1ccc(Cl)cc1)C(=O)c1ccc(S(=O)(=O)N2CCOCC2)cc1 | -74.9
CCc1nn(CC(=O)NCCc2ccc(S(N)(=O)=O)cc2)c(=O)c2cc3sccc3n12 | 20.1
O=C(Nc1nc(-c2ccccc2)cs1)c1ccc2c(=O)n3c(nc2c1)CCCCC3 | -23.8
O=C(Nc1ccccc1Cl)OC1CCCCC1 | 22.7

Compound | hERG current change (%, negative = inhibition) at 10uM [%]
O=C(CSc1nnc(Cc2ccccc2)o1)N1CCOCC1 | 0.161
Cc1ccc(C2=NN(S(=O)(=O)c3ccccc3)C(c3ccco3)C2)cc1 (stereo not drawn) | 8.53
CCCCCOc1ccc(NC(=O)CSc2cccc3cccnc23)cc1 | 18.8
Cc1nc(SCC(=O)N2CCN(C(=O)c3ccco3)CC2)c2c(C)c(C)sc2n1 | -66.8
C/C(=N\NC(=O)c1cccc(F)c1)c1cccc(NC(=O)c2ccc(F)cc2)c1 | 13
COc1ccc(OC)c(-c2nc(CN3CCCCC3c3cccnc3)c(C)o2)c1 (stereo not drawn) | -1.11
O=C(CNC(=O)C1COc2ccccc2O1)N/N=C/c1cc(Br)c(O)c(Br)c1 (stereo not drawn) | -7.99
Cc1ccc(NC(=O)CCNC(=O)c2ccccc2Cl)cc1S(=O)(=O)N1CCOCC1 | -8.82
CC1CCN(CCOCCOc2ccccc2Br)CC1 | -30.1
COc1cc(CN2CCN(Cc3c[nH]c4ccccc34)CC2CCO)cc(OC)c1 (stereo not drawn) | -32.3
O=C(COc1ccc(Br)cc1)Nc1ccc(N2CCOCC2)cc1N1CCOCC1 | -7.56
CCOc1ccc2nc(NS(=O)(=O)Cc3ccccc3)sc2c1 | 9.15
Cc1ccc(OCCCCCCN2CCNCC2)c(Br)c1.O=C(O)C(=O)O | -30.3
CCc1c(O)nc(SCC(=O)Nc2nc3ccccc3s2)n(-c2ccc(C)cc2)c1=O | -17.8
C=CCNC(=S)N1CCN(c2ccc([N+](=O)[O-])cc2)CC1 | -63.6
COc1ccc(OC)c(C2CC(=O)c3c([nH]c(C(=O)OCC4CCCO4)c3C)C2)c1 (stereo not drawn) | 3.54
CCOC(=O)C1CCN(Cc2ccc(OCc3ccccc3)c(OC)c2)CC1.O=C(O)C(=O)O | -19.3
O=C(O)c1ccc(/C=C/c2nc3sc4c(c3c(=O)[nH]2)CCC4)cc1 | 14.2
CSc1ccc(COC(=O)CCS(=O)(=O)c2ccc(C)cc2)cc1 | -9.83
CC1CC(C#N)N(N(C)C)C1=C(C#N)C#N (stereo not drawn) | 11.3
COc1ccc(NC(=O)NCCCN2CCc3ccccc3C2)cc1 | -69.2
CC(C)N(C(=O)c1ccc2nc(-c3ccccc3)c(-c3ccccc3)nc2c1)C(C)C | -4.73
O=C(CSc1ccccn1)N1CCN(c2ccccc2)CC1 | 7.55
Cc1nn2c(-c3cccc(NC(=O)c4ccco4)c3)nnc2c2ccccc12 | -5.38

Compound | hERG current change (%, negative = inhibition) at 10uM [%]
COCCNC(=O)[C@@]1(Cc2ccccc2)C=C[C@@H](C)N1C(C)=O | 11.5
CCOc1cc2c(cc1OCC)-n1cccc1C(c1ccc(OC)cc1)NC2.Cl (stereo not drawn) | -48.1
CCNC(=S)NC1CC2CCCC(C1)N2CCc1ccccc1 (stereo not drawn) | -48.7
O=S1(=O)N(Cc2ccccc2F)CCCN1Cc1c(F)cccc1Cl | 7.29
COc1ccc(S(=O)(=O)N2CCOCC2)cc1NC(=O)COc1ccccc1OC | 22.3
COc1cc2c(cc1OC)CN(S(=O)(=O)c1cccc(F)c1)CC2 | 18.6
N#Cc1c(SCC(=O)Nc2nc3ccc(Br)cc3s2)sc2c(O)cc(=O)[nH]c12 | 9.27
COc1ccc(NC(=O)NCCN2CCN(c3ccc(C)cc3)CC2)c(Cl)c1 | -8.96
CCOc1ccc(S(=O)(=O)NCC(c2ccc3c(c2)OCO3)N2CCN(C)CC2)cc1 (stereo not drawn) | -59.2
O=C(CC(c1ccccc1)c1ccccc1)NCCOCc1ccccc1 | -12.6
Cc1ccc(NCc2nnc(SCCN3CCCCC3)n2CC2CCCO2)cc1Cl (stereo not drawn) | -92.4
Cc1ccc(C)c(-n2c(Cc3cc(=O)[nH]c(=O)[nH]3)nnc2SCC(=O)NCc2ccco2)c1 | 4.83
CCN(CC(=O)Nc1ccc(NC(C)=O)cc1)C(=O)c1cccc2ccccc12 | 1.23
Cc1nnsc1C(=O)N1CCCC(N2CCN(c3cccc(C(F)(F)F)c3)CC2)C1 (stereo not drawn) | -26.8
Cc1ccc(O)c(C(CC(=O)N2CCCC2)c2ccccc2)c1 (stereo not drawn) | -18.9
CC(=O)Nc1ccc(S(=O)(=O)N2c3ccccc3NC(=O)CC2C)c(Cl)c1 (stereo not drawn) | 11.9
N#Cc1nc(-c2cccc3ccccc23)oc1NCCN1CCCCC1 | -36.2
CC(=O)N1CCN(C(=O)c2cc(-c3cccc4ccccc34)nc3ccccc23)CC1 | -28.9
Cl.O=C(OCCN1CCOCC1)c1ccc(Cl)cc1Cl | -0.913
Cc1ccc(C(=O)NCCSC2CCCCC2)cc1S(=O)(=O)Nc1ccccc1 | -2.9
CC(=O)N(CN1C(=O)CCC1=O)c1cccc(Cl)c1 | -17
O=C(CC1OC(=O)c2ccccc21)Nc1cc(S(=O)(=O)N2CCOCC2)ccc1OCC(F)(F)F (stereo not drawn) | -52.2
CCCS(=O)(=O)N1CCCC(C(=O)NCCCN2CCN(c3ccc(F)cc3)CC2)C1 (stereo not drawn) | -59.5
CCC1CCCCN1C(=O)c1ccc(OC2CCN(C(=O)COC)CC2)cc1 (stereo not drawn) | 6.08

Compound | hERG current change (%, negative = inhibition) at 10uM [%]
CC(C)C12CN3CCN(CC(C3)/C1=N\NC(=O)Nc1ccccc1)C2 | -16.1
O=C(NCCCN1CCCC1)c1ccc2c(Cl)c3c(nc2c1)CCCC3 | -50.1
Cc1ccc(CNC(=O)C2CC3Cn4c(nc5ccccc54)C3N2C)o1 (stereo not drawn) | -0.36
CCOC(=O)c1ccccc1NC(=O)c1cn(-c2ccc(C)c(C)c2)c(=O)c2ccccc12 | -2.12
Cn1cc(CNCc2ccccc2OCC(O)CN2CCc3ccccc3C2)cn1 (stereo not drawn) | -0.11
CCCCC(CC(C)O)c1n[nH]c(=S)n1-c1ccccc1 (stereo not drawn) | 3.1
O=C(N/N=C/c1ccc(COc2ccc(Br)cc2)o1)c1ccco1 | 2.73
CCOC(=O)c1cnc2cc(C)ccn2c1=O | -7.41
Cc1cccc(N2CCN(C(=O)CNC(=O)c3ccccc3)CC2)c1C | -30.6
C/C=C/c1ccc(OCCn2nnc3ccccc32)c(OC)c1 | -2.9
COc1ccc(N2CCN(CCCNC(=O)c3ccc(CS(=O)(=O)c4ccc(OC)cc4)o3)CC2)cc1 | -68.9
CN(C)c1ccc(-n2cccc2/C=C/[N+](=O)[O-])cc1 | 20.2
O=C(Nc1ccc(F)cc1)C(c1ccccc1)N1CCN(S(=O)(=O)c2ccccc2)CC1 (stereo not drawn) | -5.63
COc1ccc(C(=O)C2CN(C)CC2C(=O)c2ccc(OC)cc2)cc1 (stereo not drawn) | -57.9
CCn1cc(C(=O)Nc2ccc(C)cc2[N+](=O)[O-])c(C)n1 | 5.23
Cc1ccc(Nc2nc(NCc3ccco3)c3ccccc3n2)cc1.Cl | 16.9
CC(=O)N1CCN(C(=O)COc2ccc(N(C)S(=O)(=O)c3cccs3)cc2)CC1 | -14.7
Fc1cccc(Cc2noc(CN3CCN(C4CCc5ccccc5C4)CC3)n2)c1 (stereo not drawn) | -78.6
CC1Cc2ccccc2N1CC(=O)NC(c1ccccc1)c1ccccc1.O=C(O)C(=O)O (stereo not drawn) | 19.1
COc1cc2c(c(O)c1OC)-c1c(cc(OC)c(OC)c1OC)C[C@@H](C)[C@@H](C)C2 | -78.6
O=C(NC1CC2CCC1C2)c1ccco1 (stereo not drawn) | -5.69
CC(C)[C@H](NC(=O)C1CCN(S(=O)(=O)c2ccccc2)CC1)C(=O)NCc1ccccc1 | 10.2
COCCn1c(=S)[nH]c2cc(OC)c(OC)cc2c1=O | 11
O=C(Nc1cccc(C(F)(F)F)c1)c1cccnc1N1CCN(CCO)CC1 | -63.8
